# Measured values taken from PMC5540273 (PLoS ONE, 2017).
# Test system: T1, MINK
# T1 construct: gene MINK1
# Conditions: concentration: 1 μM, replicates: in singlicate; n = 1
# 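Note: KINOMEscan kinase panel screen.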
row,SMILES,%Inh
1,CCn1c(-c2cccnc2O)nc2cnccc21 [SB-736715],0%
2,Cl.Oc1ccc(-c2nc(-c3ccccc3)[nH]c2-c2ccncc2)cc1 [SB-428218],11%
3,CC(=O)Nc1nc2cnc(Nc3cc(NC(=O)c4cccc(CCC#N)c4)ccc3C)nc2s1,4%
4,O=S(=O)(c1ccc(-c2ccnc3[nH]ccc23)cc1)N1CCCC1 [GSK846226],0%
5,CN1C(=O)C(Nc2ccc(Cl)c(C(=O)O)c2)=C(c2ccc(Cl)cc2)C1=O [SB-404290],10%
6,Fc1cc(Cl)ccc1Nc1ccnc2cc(I)ccc12 [GW551191],51%
7,O=c1cc(N2CCOCC2)nc2n(Cc3cccc(Cl)c3Cl)ccn12 [GSK2286295],6%
8,Cn1ccc2ncnc(Oc3ccc(NC(=O)Nc4ccccc4)cc3)c21,16%
9,COc1cc(Nc2nccc(N3CCC(NC(=O)Nc4cc(C)ccc4C)C3)n2)cc(OC)c1OC (centres unmarked) [GSK1379762],0%
10,CC(C)(C)c1ccc(C(=O)Nc2cn3cc(Cl)ccc3n2)cc1,9%
11,COc1ccccc1CNC(=O)c1cc(C(=O)c2ccccc2C)c[nH]1 [GSK364507],0%
12,O=C(O)COc1ncnc2cc(-c3ccc4[nH]ncc4c3)sc12,12%
13,CS(=O)(=O)c1ccc(-c2nc3n(c2-c2ccncc2)CCC3)cc1 [SKF-105942],1%
14,Cc1c(Cn2ccn3c(=O)cc(N4CCOCC4)nc23)cccc1C(F)(F)F [GSK2289044],1%
